Rows were chosen to be rich in hits. Some 7.3% of all compounds tested hit in one or more screens of this group.
IP6K1 inh = Primary qHTS assay for small molecule inhibitors of Inositol hexaphosphate kinase 1 (IP6K1); Inositol hexakisphosphate kinase 1 (Homo sapiens), Q92551; IP6K1 kinase, ADP-Glo luminescence, 2 h; stronger effect = lower value; activity change, % (series mostly up to about 58 µM); 140,000 tested, 0.81% active; AID 1645851, 2021; in the data active = activity change below about -25%
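ADP-Glo luminescence measures ADP made by human IP6K1 during a 2 h RT reaction with ATP/IP6 (mix at 1.3 mM/130 uM); top library doses 57.5 and 19.1 uM final.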
3T3 cytotox = Cytotoxic Profiling in NIH 3T3 Cell Line of Diverse Libraries Using Quantitative High-Throughput Screening. NIH 3T3 viability, CellTiter-Glo ATP luminescence, 48-72 h. Potency, µM (doses to about 96.7 µM), for inactives: top-dose activity change, negative = cytotoxicity, most hits filed as inhibitors. 94,000 tested, 4.3% active. AID 1345082, 2018; also: potency is read from the fitted curve at half-maximal effect; nearly all actives have a fitted effect of over 55% in size
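Cytotoxicity was measured by CellTiter-Glo ATP luminescence after 48 or 72 h compound exposure at 37 °C. Mouse NIH 3T3 fibroblasts were seeded at 400 cells/well and dosed by 23 nL pin transfer.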
HEK293 tox = Cytotoxic Profiling in HEK 293 Cell Line of Diverse Libraries Using Quantitative High-Throughput Screening | Potency, µM (highest dose often 115 µM), for inactives: top-dose activity change, negative = cytotoxicity, usual class: inhibitors | AID 1345083, 2018 | HEK 293 viability, ATP luminescence (CellTiter-Glo), 48-72 h | 94,000 tested, 6.6% active; also: potency is read from the fitted curve at half-maximal effect; nearly all actives have a fitted effect of over 60% in size
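HEK 293 seeded at 250 cells/well receive compound via pintool. After 48 or 72 hr at 37 degree Celsius, 5% CO2 and 95% humidity, CellTiter-Glo is dispensed and luminescence read following 10 min at room temperature.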
SNCA viab count = GF-AFC viability counterscreen for inhibitors of alpha-synuclein gene (SNCA) expression; HEK-293-SNCA-luc viability, GF-AFC fluorescence, 24 h; Potency, µM (doses to about 57.1 µM), for the others: at the top dose activity change, negative = cytotoxicity, most hits filed as cytotoxic; 150,000 tested, 0.12% active; AID 1671193, 2021;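 also: potency is read from the fitted curve at half-maximal effect; 0% = DMSO-treated cells and -100% = medium-only wells without cells; nearly all actives have a fitted effect of over 30% in size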
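HEK-293-SNCA-luc cells (1500/well) plated 24 h, then exposed 24 h to a dilution series; GF-AFC added 30 min at 37C, fluorescence 405/540 nm; normalised to medium-only and DMSO wells, Hill fit.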
SNCA expr inhib = Primary qHTS assay for inhibitors of alpha-synuclein gene (SNCA) expression | HEK-293 SNCA-luciferase knock-in, luminescence, 24 h | Potency, µM (series often up to 57.2 µM), inactives show at the highest dose activity change, negative = inhibition, hits mostly inhibitors | 140,000 tested, 0.17% active | AID 1671194, 2021;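 also: potency is read from the fitted curve at half-maximal effect; plate controls were DMSO cells for no effect and cell-free wells for full effect; nearly all actives have a fitted effect of over 45% in size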
FLuc inh = Firefly luciferase inhibition profiling of diverse chemical library using quantitative high-throughput screening. Luciferin 4-monooxygenase (Photinus pyralis), P08659. AID 1347043, 2019. purified P. pyralis luciferase, luminescence, biochemical. Potency, µM (titrated, usually from 115 µM), hits mostly inhibitors. 76,000 tested, 2.5% active; also: potency is read from the fitted curve at half-maximal effect; nearly all actives have a fitted effect of over 65% in size
Target sequence (P08659 whole entry, looked up): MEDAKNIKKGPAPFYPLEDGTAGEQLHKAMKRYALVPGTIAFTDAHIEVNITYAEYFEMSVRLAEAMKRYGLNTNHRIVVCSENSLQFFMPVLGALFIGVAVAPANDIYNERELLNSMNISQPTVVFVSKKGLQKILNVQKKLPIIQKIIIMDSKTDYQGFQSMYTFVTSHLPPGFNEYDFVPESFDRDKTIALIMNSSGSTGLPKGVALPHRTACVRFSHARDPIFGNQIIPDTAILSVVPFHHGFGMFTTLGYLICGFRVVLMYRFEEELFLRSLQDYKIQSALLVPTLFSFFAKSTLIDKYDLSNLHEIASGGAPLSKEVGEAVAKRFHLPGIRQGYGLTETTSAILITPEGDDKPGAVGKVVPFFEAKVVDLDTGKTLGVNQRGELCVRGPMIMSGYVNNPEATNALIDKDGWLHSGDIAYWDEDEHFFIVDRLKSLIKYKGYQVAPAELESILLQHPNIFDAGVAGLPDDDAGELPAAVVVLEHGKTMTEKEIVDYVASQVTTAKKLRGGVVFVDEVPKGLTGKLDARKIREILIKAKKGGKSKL
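Purified P. pyralis luciferase (10nM final) in 50mM Tris acetate pH 7.5, 10mM Mg acetate, 0.01% Tween-20, 0.05% BSA with 10uM D-luciferin and 10uM ATP. Compounds titrated qHTS. Luminescence imaged on CCD.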
The depositor's hits bear a star; i = inactive; ? = inconclusive; nt = not tested or not shown; [ ] = remark or other dose. Unless noted, calls follow the shape of the dose curve; as a rule, active = well fitted curve in the direction sought with a large enough effect; inconclusive = small, poorly fitted or top-dose-only effect, or another doubt; inactive = no such curve, though single readings can be large; an effect the other way counts as inactive or inconclusive. Unless noted, % is scaled to controls: 0 for no effect and ±100 for the full control effect.

SMILES	IP6K1 inh	3T3 cytotox	HEK293 tox	SNCA viab count	SNCA expr inhib	FLuc inh
COCCc1noc([C@@H]2CN(Cc3ccccc3C#N)C[C@H]2CO)n1	1	0%	i	-30%	-15%	i
COCCOc1ccc(-c2noc([C@@H]3CCCN3C3CCCCC3)n2)cn1	21	-9%[174 µM]	100µM*	3%[87.6 µM]	-21%[87.6 µM]	i
Cc1cc(C(=O)NC[C@@H]2CC[C@H]3C[C@@H]2C3(C)C)ccc1Cl	7	35µM*	?	-12%[87.6 µM]	?	i
CNC(=O)[C@H]1C[C@H](Oc2ccccc2)CN1C(=O)CCc1nc2ccccc2[nH]1	17	i	i	-5%	15%	i
CC1=C[C@@H](CNC(=O)CC2(CC(=O)O)CCCC2)[C@H](C(C)C)C[C@H]1Cc1nc2ccc(C)cc2[nH]1	-6	-20%	-5%	-23%	-17%	i
CCCC(=O)N1Cc2ccccc2CC2(CCCCN2Cc2cccnc2)C1 (configuration not stated)	-13	-4%	-25%	-3%	7%	nt
Cc1ccc(CNC(=O)c2ccc3c(c2)CN(Cc2ccncc2)CCO3)cc1	-5	?	?	?	-39%	nt
Cc1nn(-c2ccc(C(F)(F)F)cc2)c(C)c1[C@@H]1C=C[C@@H](NCc2ccc(N(C)C)cc2)C1	-4	11µM*	20µM*	?	?	i
CN1CCCCCC(O)c2cc(C(=O)N3CCOCC3)ccc21 (configuration not stated)	3	?	-29%	3%	0%	i
Cc1cccc(CN2CCc3ncc(C(=O)NCCC(C)C)n3CC2)c1	-10	?	40µM*	-28%[87.6 µM]	?	i
Cn1c(C(=O)NCCc2cnc[nH]2)nc2nc(-c3ccccc3)c(Cl)cc21	12	28µM*	?	-2%[87.6 µM]	5%[87.6 µM]	?
C[N+](C)([O-])CCNc1ccc(NCC[N+](C)(C)[O-])c2c1C(=O)c1c(O)ccc(O)c1C2=O	nt	nt	nt	-15%	-14%	nt
COCCn1c(C)cnc1CCNS(=O)(=O)c1cccc(OC)c1	-7	-14%	-14%	15%	-19%	i
CC(C)(C)c1csc(NC(=O)C2CC(=O)N(c3n[nH]c4cccc(F)c34)C2)n1 (configuration not stated)	3	?	45µM*	-5%	-23%	i
Cc1cccc(Cn2cc3c(=O)n(CC(=O)Nc4ccc(C)c(F)c4)nc-3c3cc(F)ccc32)c1	6	nt	nt	-14%	22µM*	nt
CCC1C(=O)N(C)c2cnc(Nc3ccc(C(=O)NC4CCC(N5CCN(CC6CC6)CC5)CC4)cc3OC)nc2N1C(C)C (configuration not stated)	-8	nt	nt	24µM*	nt	nt
Cn1c(Cn2cccn2)nnc1C1CCCN(Cc2nc(C(N)=O)no2)C1 (configuration not stated)	9	1%	4%	-2%	11%	i
O=S(=O)(c1cccc(F)c1)N1CC(c2nnc(-c3ccncc3)o2)C2(CCOCC2)C1 (configuration not stated)	5	-5%	2%	-2%	?	i
COc1c(C)cc(C)cc1CN1CCC2(CC1)C(C(=O)O)CC(=O)N2C (configuration not stated)	2	2%	-5%	2%	-5%	i
COc1ccc(CC(=O)NC2CCCN(c3ccnc4ccnn34)C2)cc1 (configuration not stated)	8	-12%	5%	-15%	8%	nt
CCc1n[nH]c(CC2CCN(C(=O)COc3ccc(F)cc3)CC2)n1	13	-12%	i	7%	-5%	i
O=C(Nc1ccc([C@@H](O)[C@H]2COCC(=O)N2Cc2ncc[nH]2)cc1)C1CC1	3	i	2%[172 µM]	0%[87.6 µM]	0%[87.6 µM]	i
COc1ccc(-c2ccc3ncc(Nc4cccc(O)c4)n3n2)cc1OC	-19	?	63µM*	-8%[87.6 µM]	32%[87.6 µM]	i
CC(C)(C)c1ccc(-c2cc(C[C@H]3CNCC[C@H]3CC(=O)N3CCC(n4c(=O)[nH]c5ccccc54)CC3)no2)cc1	-2	25µM*	22µM*	?	?	i
CC(=O)N1CC2(CCCN(CC3CCCCC3)C2)Cc2ccccc21 (configuration not stated)	-20	?	?	-9%	-16%	nt
SMILES	IP6K1 inh	3T3 cytotox	HEK293 tox	SNCA viab count	SNCA expr inhib	FLuc inh
Cc1ccc(-c2cc3c(=O)n(CCNC(=O)c4cc(Cl)ccc4F)ccn3n2)cc1C	-8	1%	0%	?	-25%	i
COc1cccc(-c2ccc(C(=O)N3CCC(N[S+](=O)([O-])c4ccccc4)CC3)cc2)c1	9	?	20µM*	3%[12.5 µM]	-26%	nt
O=C1c2c(nc(CNCc3ccc4c(c3)OCO4)n2Cc2ccccc2)NCCN1CCOc1ccccc1	-14	40µM*	?	-11%	-1%	i
CCN(CC)C(=O)N1CCC(c2noc(COc3ccc(F)cc3)n2)C1 (configuration not stated)	1	?	45µM*	4%	-12%	nt
Cc1noc(C)c1-c1cnc(Nc2ccc(F)cc2)c2c1CCO2	-11	?	?	3%[87.6 µM]	41%[87.6 µM]	i
CCn1cc(CN2CCn3nnc(CCC(=O)N4CCCC4)c3C2)c2ccccc21	-3	?	?	4%	-19%	nt
CNCCNC(=O)C1CCN(c2nc(-c3ccccc3)nc3c2CCC3)CC1	20	?	?	-22%	-10%	i
O=C(O)Cn1ccc2cc(OCC3CCN(C(=O)COc4ccccc4)CC3)cnc21	-8	?	i	2%[87.6 µM]	-14%[87.6 µM]	i
O=C(Nc1cccc(C(F)(F)F)c1)N1C[C@@H](F)[C@@H](OCc2nc3ccccc3[nH]2)C1	-25	100µM*	100µM*	-9%[87.6 µM]	-7%[87.6 µM]	i
O=C1NC2(CCCN(Cc3cncs3)C2)COc2ccccc21 (configuration not stated)	3	22µM*	28µM*	-11%	-21%	i
CC1=C[C@@H](CN2C(=O)c3ccccc3C2=O)[C@H](C(C)C)C[C@H]1Cc1nc2ccccc2[nH]1	4	25µM*	32µM*	-50%[87.6 µM]	-34%[87.6 µM]	i

Compound activity: PubChem BioAssay, National Center for Advancing Translational Sciences (NCATS)
